Source: PubChem BioAssay
KB-V1 cytotox = kills drug-selected multidrug resistant KB-V1 cells; KB-V1 MDR cells viability, CellTiter-Glo, 72 h; Potency, µM (highest dose often 46.1 µM), most hits filed as cytotoxic; actives 3.4% (n = 400,000); AID 1347076; note: % is set by controls: 0 for no effect and ±100 for the full control effect; nearly all actives have a fitted effect of over 60% in size
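KB-V1 cells (P-gp-expressing MDR subline of KB-3-1) in phenol-red-free DMEM with 10% FBS were exposed to library compounds over a concentration series for 72 h at 37 degrees C. Viability read by CellTiter-Glo luminescence; concentration-effect curves fitted after normalization.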
MCF10A rerep = induces DNA re-replication in MCF 10a normal breast cells; MCF 10A DNA re-replication, Hoechst nuclear intensity, 48 h; Potency, µM (titrated, usually from 46.1 µM), inactives show at the highest dose activity, positive = re-replication, actives largely listed as activators; actives 2.9% (n = 350,000); note: % of control where 0% means no effect; nearly all actives have a fitted effect of over 50% in size
SW480 rereplic = DNA re-replication induction in SW480 cells | SW480 DNA re-replication, Hoechst DNA content imaging, 48 h | Potency, µM (series often up to 46.1 µM), for the others: at the highest dose re-replication activation, actives largely listed as activators | actives 1.8% (n = 340,000); note: % of control where 0% means no effect; nearly all actives have a fitted effect of over 55% in size
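Readout is total intensity of Hoechst-stained nuclei, excited at 405 nm and collected at 500-530 nm. Compound treatment lasted 48 hr at 37 C in 5% CO2 before staining.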
ALOX12 inh = ALOX12 (human) lipoxygenase inhibition; Potency, µM (titrated, usually from 108 µM), for inactives: top-dose activity change, negative = inhibition, actives largely listed as inhibitors; P18054; purified 12hLO, xylenol orange hydroperoxide absorbance; actives 1.1% (n = 580,000); AID 1671190; note: % is set by controls: 0 for no effect and ±100 for the full control effect
Target sequence (P18054 whole entry, looked up): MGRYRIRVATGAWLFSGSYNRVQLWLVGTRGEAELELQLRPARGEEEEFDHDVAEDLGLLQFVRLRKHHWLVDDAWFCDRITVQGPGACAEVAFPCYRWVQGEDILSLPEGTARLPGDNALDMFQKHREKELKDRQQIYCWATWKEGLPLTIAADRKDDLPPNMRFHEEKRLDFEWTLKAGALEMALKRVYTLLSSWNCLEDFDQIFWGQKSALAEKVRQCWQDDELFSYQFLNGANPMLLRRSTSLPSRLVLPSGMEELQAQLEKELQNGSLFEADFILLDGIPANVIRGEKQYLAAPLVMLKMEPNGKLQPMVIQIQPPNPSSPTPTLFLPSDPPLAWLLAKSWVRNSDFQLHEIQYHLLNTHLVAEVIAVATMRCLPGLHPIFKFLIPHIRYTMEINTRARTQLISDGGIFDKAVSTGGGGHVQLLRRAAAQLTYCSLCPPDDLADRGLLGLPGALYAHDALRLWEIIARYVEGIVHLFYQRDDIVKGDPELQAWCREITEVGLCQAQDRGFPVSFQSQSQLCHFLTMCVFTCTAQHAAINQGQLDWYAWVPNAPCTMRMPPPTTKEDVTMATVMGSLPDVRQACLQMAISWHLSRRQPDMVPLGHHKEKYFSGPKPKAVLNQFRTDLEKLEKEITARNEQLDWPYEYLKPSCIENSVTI
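Purified human 12hLO (150 nM final) in 25 mM Hepes, 0.01% Triton X-100, pH 7.0 was preincubated 15 min at room temperature with compound. Then 40 uM arachidonic acid was added, 30 min. Hydroperoxide was read by Fe-XO absorbance ratio 573/405 nm.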
PINK1 modulator = changes PINK1 expression; PINK1 immunofluorescence, high-content cytometry, 24 h; Potency, µM (doses to about 76.6 µM), for the others: at the top dose activation (PINK1 increase), usual class: activators; AID 624263; actives 0.2% (n = 410,000); active = well fitted activation curve with a large enough effect; inconclusive = small, poorly fitted or top-dose-only effect; cell line not stated here; note: % of control where 0% means no effect; nearly all actives have a fitted effect of over 65% in size
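Decision-based qHTS: stable cells, 24 h exposure to five compound concentrations, CCCP as control. Fixed cells stained for PINK1 plus nuclear, mitochondrial and cell markers, cytometer read.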
KB-3-1 cytotox = KB-3-1 parental cell cytotoxicity | KB-3-1 viability, CellTiter-Glo ATP luminescence, 72 h | Potency, µM (top dose mostly 46.1 µM), actives largely listed as cytotoxic | actives 1.4% (n = 400,000); note: % is set by controls: 0 for no effect and ±100 for the full control effect; nearly all actives have a fitted effect of over 60% in size
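KB-3-1 parental drug-naive adenocarcinoma cells in DMEM/10% FBS, incubated 72 h at 37 C with pin-transferred compounds across a concentration series. Viability by CellTiter-Glo luminescence; concentration-response curves fitted after normalization.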
The depositor's hits bear a star; ! = a repeat was not active; [ ] = dose if it differs, or a comment. Most compounds without a hit are left out; they make up all but 5.8% or so of the library. Unless noted, calls come from the whole dose curve; as a rule, active = well fitted curve in the direction sought with a large enough effect; inconclusive = small, poorly fitted or top-dose-only effect, or another doubt; inactive = no such curve, though single readings can be large; an effect the other way counts as inactive or inconclusive. Potency is the fitted concentration of half-maximal effect.

Screening CC(C)c1ccc(CC(=O)N2CCC2(C)C(=O)Nc2cnc3ccccc3c2)cc1 (stereo unspecified) returned KB-V1 cytotox inactive, ALOX12 inh 4.9%, PINK1 modulator 0.3% and KB-3-1 cytotox inactive.
For O=c1[nH]nc(SCCS(=O)(=O)c2ccc(F)cc2)n1-c1ccccc1 the results were KB-V1 cytotox inactive, MCF10A rerep 23.1µM*, SW480 rereplic 16.4%, ALOX12 inh 221.7%, PINK1 modulator 3.1% and KB-3-1 cytotox inactive.
`COc1ccc(C(=O)COC(=O)C2CC(=O)N(NC(=O)c3ccc(Cl)c(Cl)c3)C2)cc1` (stereo unspecified) gave ALOX12 inh 0.8%.
FC(F)(F)c1cc(CCN2CCNC[C@H]2Cc2cccc3ccccc23)cc(C(F)(F)F)c1 was read as KB-V1 cytotox inactive, MCF10A rerep 16.4µM*, SW480 rereplic inconclusive, ALOX12 inh inconclusive, PINK1 modulator -1.0% and KB-3-1 cytotox inactive.
`CN(C)C(=O)c1ccc(-c2nccc(NCc3ccccc3)n2)cc1` gave ALOX12 inh 44.7µM* and PINK1 modulator 5.4%.
For COc1cc(/C=C2/C(=N)N3C=CSC3=NC2=O)ccc1OCCCOc1ccccc1C the results were KB-V1 cytotox inactive, MCF10A rerep -3.2%, SW480 rereplic 3.5%, ALOX12 inh 8.7%, PINK1 modulator 4.4%[38.3 µM] and KB-3-1 cytotox inactive.
For CCc1ccccc1NS(=O)(=O)c1ccc2[nH]cc(C(=O)NC3CCCC3)c(=O)c2c1 the results were KB-V1 cytotox inconclusive, MCF10A rerep inconclusive, SW480 rereplic -244.7%, ALOX12 inh inconclusive, PINK1 modulator 11.3% and KB-3-1 cytotox 14.6µM*!.
Screening CCCCc1nn2c(=O)cc(CSCC(=O)Nc3ccccc3C)nc2s1 returned ALOX12 inh 10.5%.
For COc1ccc2[nH]c(=O)c(CN(Cc3ccccc3OC)Cc3nnnn3CC3CCCO3)cc2c1 (stereo unspecified) the results were KB-V1 cytotox inconclusive, MCF10A rerep 0.1%, SW480 rereplic -1.4%, ALOX12 inh -2.9%, PINK1 modulator -1.5%[38.3 µM] and KB-3-1 cytotox inactive.
Screening O=C(CCCCCN1C(=O)c2cccc3cccc(c23)C1=O)NC1CCS(=O)(=O)C1 (stereo unspecified) returned KB-V1 cytotox inactive, MCF10A rerep -2.3%, SW480 rereplic 18.4µM*, ALOX12 inh 11.8%, PINK1 modulator -0.2% and KB-3-1 cytotox inactive.
Screening Cc1ccc(C(=O)Nc2cccc(-c3nc4ccccc4o3)c2)c(Cl)c1 returned KB-V1 cytotox inactive, ALOX12 inh -9.4%, PINK1 modulator 10.8% and KB-3-1 cytotox inactive.
CSC(=S)NCc1cccnc1 was read as KB-V1 cytotox inactive, MCF10A rerep 3.26µM*, SW480 rereplic 3.66µM*, ALOX12 inh 5.9%, PINK1 modulator 9.7% and KB-3-1 cytotox 25.9µM*.
O=C(Nc1ccc(Cl)cc1C(F)(F)F)C(Sc1nnc(-c2cccs2)o1)c1ccccc1 (stereo unspecified) was read as KB-V1 cytotox 14.6µM*, MCF10A rerep 1.64µM*, ALOX12 inh -24.1%, PINK1 modulator inconclusive and KB-3-1 cytotox inconclusive.
`CC(C)NC(=O)c1onc(CSc2ccc(F)c(F)c2)c1C(=O)O` gave KB-V1 cytotox inactive, MCF10A rerep -30.9%, SW480 rereplic -96.6%, ALOX12 inh 31.6µM*, PINK1 modulator 2.3% and KB-3-1 cytotox inactive.
`COc1ccc(CN2CCC3(C2)C(=NC2CCCCC2)NC(=O)N3c2cccc(OC)c2)cc1` (stereo unspecified) gave ALOX12 inh 3.2%[6.33 µM].
`COc1cc(C(=O)NCC(c2cccs2)N(C)C)cc(Cl)c1OC(C)C` (stereo unspecified) gave KB-V1 cytotox 7.31µM*, MCF10A rerep inconclusive, SW480 rereplic inconclusive, ALOX12 inh -25.0%, PINK1 modulator 0.4% and KB-3-1 cytotox inactive.
`O=c1cc(-c2cc3ccccc3o2)c2cc3c(cc2o1)CCC3` gave ALOX12 inh -2.1%.
Clc1cc(Br)ccc1OCCn1ccnc1 was read as KB-V1 cytotox inconclusive, MCF10A rerep -2.0%, SW480 rereplic -8.2%, ALOX12 inh 0.708µM*, PINK1 modulator -3.7% and KB-3-1 cytotox inactive.
For Cc1ccccc1-n1sc2cc(F)ccc2c1=O the results were KB-V1 cytotox inconclusive, MCF10A rerep 16.4µM*, SW480 rereplic inconclusive, ALOX12 inh inconclusive, PINK1 modulator -2.0% and KB-3-1 cytotox inconclusive.
`CCOC(=O)c1c(Nc2cccc(C(=O)OC)c2)nnc(-c2ccccc2)c1-c1ccccc1` gave KB-V1 cytotox 13µM*, ALOX12 inh -29.3%, PINK1 modulator -4.3% and KB-3-1 cytotox inactive.
CCc1cccc(NC(=O)c2cc(-c3ccc[nH]3)n[nH]2)c1 was read as ALOX12 inh 22.4µM*.
Cc1ccccc1OCc1nnc(SCC(=O)NCc2ccccc2)n1C was read as KB-V1 cytotox inactive, MCF10A rerep inconclusive, SW480 rereplic -5.6%, ALOX12 inh 0.0%, PINK1 modulator -1.1% and KB-3-1 cytotox inactive.
COc1ccc(NC(=O)Cc2c(F)cccc2Cl)cc1 was read as KB-V1 cytotox inactive, MCF10A rerep 5.3%, SW480 rereplic -16.9%, ALOX12 inh -13.0%, PINK1 modulator 0.4% and KB-3-1 cytotox inactive.
Screening Cc1cc(C)n2nc(SCC(=O)Nc3ccc(F)cc3[N+](=O)[O-])nc2n1 returned KB-V1 cytotox 20.6µM*, MCF10A rerep 1.5%, SW480 rereplic -3.3%, ALOX12 inh 160.0%, PINK1 modulator -0.6% and KB-3-1 cytotox inactive.
Screening CCc1cccc2c(C(=O)COC(=O)c3ccc([N+](=O)[O-])s3)c[nH]c12 returned KB-V1 cytotox inactive, MCF10A rerep 18.4%, SW480 rereplic 7.5%, ALOX12 inh -1.8%, PINK1 modulator inconclusive and KB-3-1 cytotox inconclusive.
